Compound activity as filed in PubChem BioAssay.
KCNK9 inh: KCNK9 potassium channel inhibitors, primary screen, HEK293 cells, thallium flux; hit rate 1.2% among 310,000; FluxOR thallium flux fluorescence; hits give low values; B-score at 10 µM; Potassium channel subfamily K member 9 (Homo sapiens), Q9NPC2;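 active = ratio B-score over 3 SD below the library mean, with starting fluorescence within 5 SD of its mean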;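 note: negative B-score means less thallium flux so channel inhibition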
ANO1 block: TMEM16A chloride channel inhibitors, primary screen, cell-based, HTS; normalized B-score (activity score, 25-100; higher = stronger inhibition) at 10 µM; HEK293 TMEM16A/YFP iodide influx fluorescence, ionomycin; Anoctamin-1 (Mus musculus), Q8BHY3; AID 588511, 2011; hit rate 1.2% among 310,000;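 active = ratio plate-corrected score three or more library SD toward inhibition, starting fluorescence score within five deviations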;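 note: score derived from kinetic fluorescence span divided by baseline fluorescence per well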
Target sequence (Q8BHY3 whole entry, looked up): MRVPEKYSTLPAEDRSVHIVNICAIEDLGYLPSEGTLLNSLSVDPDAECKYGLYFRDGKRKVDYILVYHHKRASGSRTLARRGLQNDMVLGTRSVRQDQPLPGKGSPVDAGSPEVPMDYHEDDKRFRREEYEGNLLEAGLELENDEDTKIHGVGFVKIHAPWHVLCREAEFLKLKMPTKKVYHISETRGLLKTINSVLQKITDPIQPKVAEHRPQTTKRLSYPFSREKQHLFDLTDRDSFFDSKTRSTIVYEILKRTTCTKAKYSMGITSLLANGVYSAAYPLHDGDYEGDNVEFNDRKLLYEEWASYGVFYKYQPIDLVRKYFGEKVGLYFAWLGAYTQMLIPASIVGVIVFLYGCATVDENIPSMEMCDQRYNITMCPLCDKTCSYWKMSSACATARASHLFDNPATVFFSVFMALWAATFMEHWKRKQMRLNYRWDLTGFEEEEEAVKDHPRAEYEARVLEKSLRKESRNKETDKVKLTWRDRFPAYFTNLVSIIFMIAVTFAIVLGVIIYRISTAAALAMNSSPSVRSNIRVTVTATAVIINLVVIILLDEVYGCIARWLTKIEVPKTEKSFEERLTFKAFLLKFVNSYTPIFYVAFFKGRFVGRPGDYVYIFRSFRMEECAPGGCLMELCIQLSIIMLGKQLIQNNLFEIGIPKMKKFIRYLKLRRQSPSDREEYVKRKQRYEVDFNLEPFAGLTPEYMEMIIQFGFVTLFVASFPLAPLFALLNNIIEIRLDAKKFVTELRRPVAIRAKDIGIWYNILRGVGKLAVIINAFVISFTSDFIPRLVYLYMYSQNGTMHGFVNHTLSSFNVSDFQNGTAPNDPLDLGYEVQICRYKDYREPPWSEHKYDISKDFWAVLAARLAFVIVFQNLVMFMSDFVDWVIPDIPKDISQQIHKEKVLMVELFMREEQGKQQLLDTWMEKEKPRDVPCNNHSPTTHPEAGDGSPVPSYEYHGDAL
Kir21 block: inhibitors of mouse Kir2.1 inward-rectifier potassium channel; Inward rectifier potassium channel 2 (Mus musculus), P35561; HEK293-Kir2.1, FluxOR thallium flux fluorescence; hits give low values; B-score at 10 µM; hit rate 0.85% among 310,000; AID 1672, 2009;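 active = fluorescence ratio B-score at or below minus 3 SD of library scores, with starting-brightness B-score within 2 SD, cut at about -4.2 in these data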;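 note: channel flux triggered by added potassium and thallium sulfate stimulus; B-score of peak minus minimum fluorescence over baseline after thallium stimulus; more negative B-score means stronger Kir2.1 block with less thallium influx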
ANO1 activ: TMEM16A chloride channel activators or potentiators, primary screen, cell-based, HTS; B-score at 10 µM; Anoctamin-1 (Mus musculus), Q8BHY3; hit rate 0.3% among 340,000; AID 623877, 2012; HEK293 TMEM16A/YFP-H148Q/I152L, iodide quench fluorescence; hits give low values;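 active = fluorescence-ratio B-score plate-corrected deviation score at least 3 library SD below zero, with starting fluorescence score within 5 deviations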;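 note: channel opened by trigger with iodide after compound preincubation; score built on the fluorescence ratio of max minus min over baseline; more negative score means more quench and so TMEM16A activation or potentiation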
KCNK3 block: human KCNK3 channel inhibitors, primary screen, CHO cells, FluxOR thallium flux, B-score | B-score at 10 µM | hit rate 0.84% among 340,000 | Potassium channel subfamily K member 3 (Homo sapiens), O14649 | FluxOR fluorescence; hits give low values;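 active = B-score under library mean minus 4 SD, starting fluorescence ratio at most library mean plus 5 SD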;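 note: more negative B-score means stronger inhibition of thallium flux through KCNK3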
TMEM16A reconf: TMEM16A chloride channel inhibitors, confirmation, cell-based, re-confirmation. hit rate 39% among 2,300. inhibition, % at 10 µM. shares compounds with ANO1 block. HEK293 TMEM16A/YFP-H148Q, iodide quench fluorescence; ionomycin added to raise cell calcium;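 active = mean duplicate percent inhibition, scaled so buffer wells are 0 and the reference blocker 100, over three buffer SD above buffer mean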
HEK293 Ca mobil: calcium mobilization in TMEM16A/YFP HEK293 cells, confirmation, counter-screen for TMEM16A inhibitor project | shares compounds with ANO1 block | Fluo4 calcium mobilization | calcium response (% of ionomycin), % at 10 µM | hit rate 2% among 2,300;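 active = duplicate-averaged calcium signal over 20% of the ionomycin maximum, relative to buffer baseline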;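 note: each well's signal is peak minus trough fluorescence divided by its pre-addition baseline; 0% = buffer wells and 100% = ionomycin wells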
Parental YFP cnt: iodide YFP quench changes in parental YFP-HEK293, counter-screen for TMEM16A inhibitor project, cell-based; shares compounds with ANO1 block; ionomycin; YFP ratio F(max-min)/F0 at 10 µM; 2,300 tested, under 10 active; AID 652233, 2013;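 active = yellow fluorescent protein signal ratio exceeding the buffer control mean by over 5 SD of those controls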;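 note: ratio is mean of duplicate wells from kinetic YFP trace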
ClC-1 rat inh: ClC-1 chloride channel inhibition, selectivity assay for TMEM16A inhibitor project, cell-based, voltage-dependent ClC-1; shares compounds with ANO1 block; CHO ClC-1-YFP, iodide influx fluorescence quench; iodide control reads 0, buffer control 100; ratio percent, % at 10 µM; 2,300 tested, under 10 active; AID 652236, 2013;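 active = duplicate-mean ratio percent above the mean of iodide-only control wells, which defines zero, plus 5 of their SD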;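 note: higher percent means stronger block of ClC-1 iodide influx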
Numbers without * were called inactive; ! = not active in a repeat. Hits are enriched below; roughly 3.5% of the tested compounds scored in any of these assays.

For O=C(c1cccs1)N1CCN(C(=O)C2CCCO2)CC1 (stereo not drawn) the results were KCNK9 inh inactive, ANO1 block 100*, Kir21 block 0.92, ANO1 activ inactive, KCNK3 block inactive, TMEM16A reconf inactive, HEK293 Ca mobil inactive, Parental YFP cnt -1 and ClC-1 rat inh 3.
CCCC(=O)c1ccc(N2CCN(C(=O)c3ccccc3Br)CC2)c(F)c1 was read as KCNK9 inh inactive, ANO1 block 100*, Kir21 block -0.26, ANO1 activ inactive, KCNK3 block inactive, TMEM16A reconf 20%*, HEK293 Ca mobil inactive, Parental YFP cnt -0.88 and ClC-1 rat inh -4.
`COc1ccc(NC(=O)CSc2nccn2-c2ccccc2)c(OC)c1` gave KCNK9 inh inactive, ANO1 block inactive, Kir21 block -0.55, ANO1 activ inactive and KCNK3 block inactive.
`COc1ccc(C)cc1NC(=O)c1ccccc1NS(=O)(=O)c1ccc(Cl)s1` gave KCNK9 inh inactive, ANO1 block 100*, Kir21 block -1.5, ANO1 activ inactive, KCNK3 block inactive, TMEM16A reconf 48%*, HEK293 Ca mobil inactive, Parental YFP cnt -1 and ClC-1 rat inh -13.
For Cc1ccc(CC2C(=O)N(c3nc(C)cc(C)n3)C(=O)C2C)cc1 (stereo not drawn) the results were KCNK9 inh inactive, ANO1 block inactive, Kir21 block 0.11, ANO1 activ inactive and KCNK3 block inactive.
Screening COc1ccc(C(CNC(=O)C(C)Oc2ccc(Br)cc2)N2CCCCC2)cc1 (stereo not drawn) returned ANO1 activ inactive and KCNK3 block inactive.
For O=C(CC(C(=O)O)c1cccc(Cl)c1Cl)c1ccccc1 (stereo not drawn) the results were KCNK9 inh inactive, ANO1 block inactive, Kir21 block -0.35 and KCNK3 block inactive.
CC(C)CC(NS(=O)(=O)OCC(Cl)(Cl)Cl)c1ccccc1 (stereo not drawn) was read as KCNK9 inh inactive, ANO1 block 100*, Kir21 block 0.29, ANO1 activ inactive, KCNK3 block inactive, TMEM16A reconf 56%*, HEK293 Ca mobil inactive, Parental YFP cnt -1.1 and ClC-1 rat inh -3.
C=CCc1cc(OC)ccc1OCC(O)CN1CCN(c2ccc(OC)cc2)CC1 (stereo not drawn) was read as KCNK9 inh inactive, ANO1 block 25*!, Kir21 block -2, ANO1 activ inactive, KCNK3 block inactive, TMEM16A reconf inactive, HEK293 Ca mobil inactive, Parental YFP cnt -1.2 and ClC-1 rat inh -14.
Screening COc1ccc(-c2csc(Nc3cc(C)ccn3)n2)cc1OC returned KCNK9 inh inactive, ANO1 block 25*, Kir21 block -0.16, ANO1 activ inactive, KCNK3 block inactive, TMEM16A reconf 24%*, HEK293 Ca mobil inactive, Parental YFP cnt -0.74 and ClC-1 rat inh -10.
Screening CCCCCCNc1cc2n(c(=O)n1)CCc1cc(OC)c(OC)cc1-2 returned ANO1 block inactive, ANO1 activ inactive, KCNK3 block inactive, TMEM16A reconf inactive, HEK293 Ca mobil inactive, Parental YFP cnt -1 and ClC-1 rat inh -12.
`CCCCN(C)CCNC(=O)CN1C(=O)CSc2ccc(S(=O)(=O)N3CCCC3)cc21` gave KCNK9 inh inactive, ANO1 block inactive, Kir21 block 0.14, ANO1 activ inactive and KCNK3 block inactive.
For COc1ccc(CCNC(=O)C(=O)NCC2OCCN2S(=O)(=O)c2cc(F)ccc2F)cc1OC (stereo not drawn) the results were KCNK9 inh inactive, ANO1 block inactive, Kir21 block -1.2, ANO1 activ inactive and KCNK3 block inactive.
For Cc1ccc(C(=O)NC(=S)NNC(=O)COc2ccccc2C)cc1 the results were KCNK9 inh inactive, ANO1 block 25*, Kir21 block -1.6, ANO1 activ inactive, KCNK3 block inactive, TMEM16A reconf 20%*, HEK293 Ca mobil inactive, Parental YFP cnt -0.92 and ClC-1 rat inh -5.
Screening COc1ccc(CCNC(=S)N2CCC(Cc3ccccc3)CC2)cc1OC returned KCNK9 inh inactive, ANO1 block 100*, Kir21 block -1.5, ANO1 activ inactive, KCNK3 block inactive, TMEM16A reconf inactive, HEK293 Ca mobil inactive, Parental YFP cnt -1 and ClC-1 rat inh -14.
CN(CCOc1ccc(Br)cc1)CC(O)COc1ccc(C#N)cc1 (stereo not drawn) was read as KCNK9 inh inactive, ANO1 block inactive, Kir21 block -2.6, ANO1 activ inactive and KCNK3 block inactive.
`CC(C)Cc1cc(C(=O)N2CCN(C(c3ccccc3)c3ccccc3)CC2)no1` gave KCNK9 inh inactive, ANO1 block inactive, Kir21 block 1.1, ANO1 activ inactive and KCNK3 block inactive.
`O=C(CSC1CC(=O)N(CC(c2ccccc2)c2ccccc2)C1=O)Nc1ccc(Cl)cc1` (stereo not drawn) gave KCNK9 inh inactive, ANO1 block 25*, Kir21 block -0.88, ANO1 activ inactive, KCNK3 block inactive, TMEM16A reconf inactive, HEK293 Ca mobil inactive, Parental YFP cnt -1.1 and ClC-1 rat inh -2.
CCOc1ccccc1NC(=O)Nc1c(C)n(-c2ccccc2)c(=O)n1C was read as KCNK9 inh inactive, ANO1 block 100*, Kir21 block -0.13, ANO1 activ inactive, KCNK3 block inactive, TMEM16A reconf inactive, HEK293 Ca mobil inactive, Parental YFP cnt -0.81 and ClC-1 rat inh -1.
For CC#CC(=O)N1CCC(CCC(=O)N(C)Cc2ccccc2)CC1 the results were KCNK9 inh inactive, ANO1 block inactive, Kir21 block 0.91, ANO1 activ inactive and KCNK3 block inactive.
